# Compound activity as filed in PubChem.
# HTT aggregate: reduces HttQ103-GFP aggregates in PC12 cells. Potency, µM (titrated, usually from 46.1 µM), for the others: at the highest dose activity change, negative = inhibition, hits mostly inhibitors. actives 1.1% (n = 220,000). PC12 HttQ103-GFP aggregates, Acumen cytometry, 40 h; also: potency is read from the fitted curve at half-maximal effect; % is scaled to controls: 0 for no effect and ±100 for the full control effect; nearly all actives have a fitted effect of over 60% in size
#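 Using laser scanning cytometry, GFP-positive aggregates were counted after lysis of PC12 cells induced with 100 nM tebufenozide to express HTT exon 1 Q103–GFP. Compounds were tested in titration.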
# RGS12 GoLoco inh: inhibitors of human Gai1-RGS12 GoLoco interaction (red fluorophore); P63096; Gai1:RGS12 GoLoco peptide FP, rhodamine, 10 min; Potency, µM (titrated, usually from 61.6 µM), for inactives: at the highest dose activity, negative = inhibition, usual class: inhibitors; actives 0.44% (n = 230,000); active = well fitted inhibition curve with a large enough effect, not every such curve was filed as active; inactive = no such curve, though single readings can be large or run the other way; also: potency is read from the fitted curve at half-maximal effect; % is scaled to controls: 0 for no effect and ±100 for the full control effect; nearly all actives have a fitted effect of over 30% in size
# Coupling enz: counter-screen for Giardia aldolase inhibitors: coupling enzyme system; coupling enzyme system counterscreen, AmpLite Red fluorescence; activity change, negative = inhibition, % at 58.2 µM, hits read low; actives 0.67% (n = 290,000); in the data active = activity change below about -30%; also: % is scaled to controls: 0 for no effect and ±100 for the full control effect
#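 Activity here indicates interference with the coupling reaction, not aldolase inhibition. Compounds at 57.5 uM final met coupling enzymes for 10 min at RT; substrate and AmpLite Red detection followed, with a 525/598 nm fluorescence read after 20 min.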
# VDR inh: inhibitors of human vitamin D receptor | P11473 | VDR-SRC2-3 peptide fluorescence polarization, 2 h | Potency, µM, for the others: max response, negative = inhibition, most hits filed as inhibitors | actives 0.93% (n = 400,000) | AID 504847; also: potency is read from the fitted curve at half-maximal effect; % is scaled to controls: 0 for no effect and ±100 for the full control effect
# Target sequence (P11473 whole entry, looked up): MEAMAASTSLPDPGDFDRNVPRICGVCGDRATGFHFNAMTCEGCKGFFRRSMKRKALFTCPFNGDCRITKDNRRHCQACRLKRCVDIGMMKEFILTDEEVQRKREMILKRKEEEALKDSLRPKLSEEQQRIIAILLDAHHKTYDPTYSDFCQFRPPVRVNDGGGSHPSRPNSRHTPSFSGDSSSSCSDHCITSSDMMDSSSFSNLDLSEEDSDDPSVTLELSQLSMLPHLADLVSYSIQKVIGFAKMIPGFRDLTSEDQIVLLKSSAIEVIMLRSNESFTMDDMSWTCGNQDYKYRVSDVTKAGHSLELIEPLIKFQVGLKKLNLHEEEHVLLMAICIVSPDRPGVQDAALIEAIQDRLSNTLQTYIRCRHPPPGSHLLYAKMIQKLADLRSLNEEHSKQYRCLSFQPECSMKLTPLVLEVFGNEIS
#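 Two reagent solutions held at 4 deg C in the dark were dispensed, compounds pinned at 23 nl, and the mixture incubated 2 h at room temperature. Read-out: fluorescence polarization of VDR–SRC2-3 peptide binding.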
# HTT ATP protect: protects HTT-Q103 PC12 cells, measured by ATP; PC12 HTT-Q103 induced, cytoprotection, ATP luminescence, 40 h; Potency, µM (highest dose often 56.4 µM), for the others: cytoprotection (ATP increase), usual class: activators; actives 0.14% (n = 230,000); also: potency is read from the fitted curve at half-maximal effect; % of control where 0% means no effect; nearly all actives have a fitted effect of over 45% in size
#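 Quantitative HTS on tebufenozide-induced (100 nM) PC12 cells expressing HTTQ103 exon 1–GFP; compounds tested as a concentration series; survival measured via cellular ATP.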
# JMJD2E inh: blocks human JMJD2E demethylase activity | JMJD2E catalytic domain, FDH-coupled NADH fluorescence (FDH is formaldehyde dehydrogenase) | Potency, µM (series often up to 57.1 µM), inactives show at the top dose activity change, negative = inhibition, actives largely listed as inhibitors | actives 1.6% (n = 230,000) | AID 2147 | B2RXH2; active = well fitted inhibition curve with a large enough effect, not every such curve was filed as active; inconclusive = small, poorly fitted or top-dose-only effect, or another doubt; inactive = no such curve, though single readings can be large or run the other way;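 also: potency is read from the fitted curve at half-maximal effect; 0% = wells with enzyme and -100% = buffer wells without enzyme; nearly all actives have a fitted effect of over 50% in size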
# The depositor's hits bear a star; ? = inconclusive; . = no result shown; ! = not confirmed by another sample; [ ] = dose if it differs, or a comment. In the library only some 2.3% were active in any assay of this set; here they are far more common. Unless noted, calls follow the shape of the dose curve; as a rule, active = well fitted curve in the direction sought with a large enough effect; inconclusive = small, poorly fitted or top-dose-only effect, or another doubt; inactive = no such curve, though single readings can be large; an effect the other way counts as inactive or inconclusive.
SMILES,HTT aggregate,RGS12 GoLoco inh,Coupling enz,VDR inh,HTT ATP protect,JMJD2E inh
Cc1ccc(NC(=O)COC(=O)C2CC3CCCC(C2)C3=O)c([N+](=O)[O-])c1 (stereo unspecified),.,.,.,-3%,.,.
O=C(Nc1cccc(Cl)c1)C1C2CCC3C(CCC21)C3(Cl)Cl (stereo unspecified),?,0%,3,-2%,-7%[10 µM],1%
CC(C)C(OC(=O)C1=Cc2ccccc2OC1)C(=O)NCC1CCCO1 (stereo unspecified),.,.,.,-18%,.,.
CC(C)(C)OC(=O)NCCCC[C@H](NC(=O)c1[nH]cnc1C(=O)Nc1ccc(Cl)cc1)C(=O)OC(C)(C)C,-31%[9.22 µM],6%,-4,-3%,9%[10 µM],22µM*
CCN(CC)c1ccc(/C=N/Nc2ccccc2)c(O)c1,16%,-2%,-14,79µM*,-11%,16µM*
Cc1cc(N)ccc1N1CCCC1,-16%,14µM*,-23,71µM*,-17%,-28%
Fc1ccccc1Nc1nc(Cl)nc(Cl)n1,4%,-3%,-1,71µM*,11%,-1%
Nc1ccc2[nH]ncc2c1,-29%,4%,-42*,-17%,.,?
Cc1nc2c3ccccc3n(Cc3ccccc3F)c2s1,19%,6%,0,45µM*,13%[0.074 µM],8%
CS(=O)(=O)c1ccc([C@H](O)[C@H](CO)NC(=O)C(Cl)Cl)cc1,.,10%[21.6 µM],1,-1%,?,4%[25.5 µM]
CN[C@@H]1[C@H](O)[C@H](NC)[C@@H]2O[C@]3(O)C(=O)C[C@@H](C)O[C@H]3O[C@@H]2[C@H]1O,.,.,.,.,51%,.
CS(=O)(=O)C1=NSC2=NC(=O)/C(=C\c3ccc(-c4ccccc4)o3)C(=N)N21,17%,-6%,2,.,23%[10 µM],8%
O=C(O)Cc1ccc2ccc3ccccc3c2c1,.,.,.,8%,.,.
Cn1cnc(S(=O)(=O)N2CCC(C(=O)N3CCN(c4ccccc4F)CC3)CC2)c1,.,.,.,4%,.,.
CCOC(=O)CSc1nn(C)c(=S)s1,-8%,-3%,1,-1%,14%[10 µM],-8%
O=C(CCC(=O)Nc1ccc(F)cc1)N/N=C/c1cc([N+](=O)[O-])ccc1O,?,14%,4,2%,-4%[10 µM],7.1µM*
S=C(N/N=C/c1ccccc1Cl)Nc1cccc(Cl)c1Cl,17%[9.22 µM],-2%,0,?,12%[10 µM],-7%
CC(=O)C1=C(C)N=c2s/c(=C/c3ccc4c(c3)OCO4)c(=O)n2C1c1ccc(N(C)C)cc1 (stereo unspecified),.,.,.,32µM*,.,.
Cc1cc(NC(=O)Nc2nnc(N3CCCCC3)s2)ccc1Br,.,.,.,-2%,.,.
O=C(O)CN1C(=O)/C(=C/C=C/c2ccccc2)SC1=S,22%,15%,10,-10%,-134%,-3%
OC[C@H]1O[C@H](n2cnc3c(N[C@H]4CCC[C@@H]4O)ncnc32)[C@H](O)[C@@H]1O,.,.,.,0%,.,.
CC/C=C\C/C=C\C/C=C\C/C=C\C/C=C\CCCCCC(=O)O,.,-2%,0,?,-32%,-6%
COc1ccc(CNC(=O)CN2C(=O)CSc3ccc(S(=O)(=O)N4CCC(C)CC4)cc32)cc1,.,.,.,8%,.,.
Cc1ccc(S(=O)(=O)Nc2ccc(Br)cc2/C=N/n2cnnc2)cc1,2.2µM*,-5%,3,14%,-26%,-3%
CNc1ccc(Br)cc(C(=O)/C=C/c2ccc(OC)cc2)c1=O,?,12%,-29,?,.,25µM*
CCOC(=O)c1c(-c2cccs2)csc1NC(=O)CC(C)C,-10%,5%,3,-10%,-18%,?
CCCCS(=O)(=O)/C=C\C=C/S(=O)(=O)CCCC,?,-14%,0,35µM*,-97%[10 µM],-7%
Cc1cc(C)cc(-n2c(SCC(=O)N3CCC(C)CC3)nc3c([nH]c4ccccc43)c2=O)c1,.,.,.,1%,.,.
COc1ccc(N=Nc2[nH]c3ccc(C)cc3c2O)cc1,0%,3.2µM*,-5,6%,17%[10 µM],-16%
